BAZ2B block: qHTS Assay for Inhibitors of BAZ2B; hit rate 4.4% among 360,000; Potency, µM (highest dose often 114 µM), most hits filed as inhibitors; AlphaScreen BAZ2B-H3K14Ac peptide displacement; AID 504333, 2011; Bromodomain adjacent to zinc finger domain protein 2B (Homo sapiens), Q9UIF8; note: nearly all actives have a fitted effect of over 60% in size
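Multi-concentration screen (max 110 uM) measuring displacement of acetylated histone H3 peptide from BAZ2B by AlphaScreen, using 50 nM protein, 50 nM peptide and 10 ug/mL streptavidin donor plus Ni-chelate acceptor beads.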
GLS inh: qHTS for Inhibitors of Glutaminase (GLS); Potency, µM (highest dose often 45.5 µM), actives largely listed as inhibitors; Glutaminase kidney isoform, mitochondrial (Homo sapiens), O94925; hit rate 0.21% among 410,000; GLS enzymatic activity, qHTS titration
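Coupled fluorescence readout: glutamate oxidase/HRP/Amplex Red detect glutamate formed by hKGA from L-glutamine (1 mM solution added). Buffer 45 mM KH2PO4 pH 8.2, 0.02% Tween-20; reads at t0 and 30 min RT.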
JMJD2A Tudor inh: qHTS Assay for Inhibitors of JMJD2A-Tudor Domain | hit rate 4.4% among 390,000 | Potency, µM (highest dose often 114 µM), usual class: inhibitors | AID 504339, 2011 | AlphaScreen JMJD2A-Tudor / H3K4me3 peptide binding; note: nearly all actives have a fitted effect of over 50% in size
HP1b binding inh: HTS for Inhibitors of HP1-beta Chromodomain Interactions with Methylated Histone Tails; AID 540317, 2011; Chromobox protein homolog 1 (Homo sapiens), P83916; hit rate 0.56% among 390,000; AlphaScreen HP1-beta / biotin-H3K9me3 peptide binding; Potency, µM (highest dose often 114 µM), usual class: inhibitors; note: nearly all actives have a fitted effect of over 70% in size
Target sequence (P83916 whole entry, looked up): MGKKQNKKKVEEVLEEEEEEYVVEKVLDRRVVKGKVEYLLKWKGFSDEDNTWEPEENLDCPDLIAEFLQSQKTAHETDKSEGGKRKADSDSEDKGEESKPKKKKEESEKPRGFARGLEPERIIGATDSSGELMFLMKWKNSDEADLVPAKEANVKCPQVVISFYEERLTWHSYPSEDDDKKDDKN
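Compound inhibition of the preformed complex between 50 nM HP1-beta and 50 nM biotinylated H3K9me3 peptide was read by AlphaScreen. Buffer was PBS pH 7.4 with 0.01% Tween-20. Incubations ran 30 min at room temperature, with 10 ug/mL donor/acceptor beads.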
G9a inh: qHTS Assay for Inhibitors of Histone Lysine Methyltransferase G9a; AID 504332, 2011; Potency, µM (doses to about 102 µM), actives largely listed as inhibitors; hit rate 8.8% among 350,000; G9a H3K9 monomethylation, AlphaScreen, 2 h; note: nearly all actives have a fitted effect of over 75% in size
Target sequence (Q96KQ7 913-1193 limits assumed): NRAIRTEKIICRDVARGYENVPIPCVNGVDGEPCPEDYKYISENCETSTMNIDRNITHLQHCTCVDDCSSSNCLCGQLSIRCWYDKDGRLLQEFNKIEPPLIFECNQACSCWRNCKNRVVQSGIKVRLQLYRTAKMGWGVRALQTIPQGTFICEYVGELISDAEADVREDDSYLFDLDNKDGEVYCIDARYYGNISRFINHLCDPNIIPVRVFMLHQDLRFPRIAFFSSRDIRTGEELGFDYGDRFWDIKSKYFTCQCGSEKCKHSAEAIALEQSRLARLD
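Compounds were preincubated with 20 nM G9a for 15 min, after which biotinylated H3K9 peptide (500 nM) and SAM (20 uM) started a 2 h room-temperature reaction. Monomethylated product was quantified by antibody-based AlphaScreen chemiluminescence.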
Large screens that a line does not name were inactive. Shown are actives, neighbours in structure and some others; about 10% of the full set was active somewhere. Calls come from the whole dose curve; as a rule, active = well fitted curve in the direction sought with a large enough effect; inconclusive = small, poorly fitted or top-dose-only effect, or another doubt; inactive = no such curve, though single readings can be large; an effect the other way counts as inactive or inconclusive.

Cn1c(-c2ccccc2)cc2c3no[n+]([O-])c3ccc21	none
O=C(O)c1ccc(Cl)c2c1C1C=CCC1C(c1ccccn1)N2 (centres undefined)	BAZ2B block 25.1µM, G9a inh 2µM (no result: GLS inh, JMJD2A Tudor inh, HP1b binding inh)
O=C1c2sc3nc4n(c(=O)c3c2CCC1Br)CCCCC4 (centres undefined)	BAZ2B block 50µM, JMJD2A Tudor inh 7.9µM, HP1b binding inh inconclusive
COc1cc(N=Nc2c(C)n(C)n(-c3ccccc3)c2=O)ccc1N	GLS inh inconclusive, G9a inh 50µM
COc1cc(NC(=O)c2cccs2)c(OC)cc1NC(=O)Cc1ccccc1	none
Cc1cccc(OCCCC(=O)NCc2ccco2)c1	none
COc1ccc(N=C2C(=Nc3ccc(OC)cc3)N(c3ccc(N(C)C)cc3)C(=S)N2c2ccc(OC)cc2)cc1	BAZ2B block 1.58µM, JMJD2A Tudor inh 2.24µM, HP1b binding inh inconclusive, G9a inh 8.91µM
COc1ccc(-c2cc(C(=O)NCCc3ccccc3)c3c(-c4ccccc4)[nH]nc3n2)cc1OC	none
COc1ccc(OCC(O)Cn2cnc(-c3ccc(Br)cc3)c2)cc1 (centres undefined)	G9a inh 18µM
O=C(Nc1ccccc1N1CCCC1)c1ccccc1F	G9a inh inconclusive
O=C1CCC[C@@H]2[C@H]3CCC[N+]4([O-])CCC[C@@H](CN12)[C@@H]34 (some centres undefined)	none
Cn1ncc2c(NCc3ccccc3Cl)nc(NCCO)nc21	none
COc1ccccc1CNC(=O)CC1C(=O)NCCN1C1Cc2ccccc2C1 (centres undefined)	none
Cc1ccc(CN2CCSc3ccc(C(=O)N4CCN(c5cccc(C)c5C)CC4)cc32)cc1	none
C#CCN(Cc1ccco1)C(=O)c1cc(COc2ccc(F)cc2Cl)on1	BAZ2B block 70.8µM (no result: G9a inh)
COc1ccccc1CN1CCCC(C(=O)N(C)Cc2ccccc2)C1 (centres undefined)	JMJD2A Tudor inh 3.16µM, HP1b binding inh inconclusive, G9a inh inconclusive
N#CC1=C(N)OC2=C(C(=O)CC(c3ccccc3)C2)C1c1ccc2c(c1)OCO2 (centres undefined)	BAZ2B block inconclusive, G9a inh inconclusive
O=C(NNc1ncnc2ccccc12)c1cccc(Cl)c1	BAZ2B block 79µM, G9a inh 79µM
CCOc1ccc(CNC(=O)C2=Cc3cc(Br)ccc3OC2)cc1OC	none
O=C(O)/C=C/C(=O)NCc1cn(-c2ccccc2)nc1-c1cccc(Br)c1	G9a inh 35.5µM
O=C(Nc1ccccc1C(=O)Nc1ccccc1C(=O)O)c1ccccc1	none
O=C(O)c1ccn(Cn2cnc3ccccc32)n1	BAZ2B block inconclusive, JMJD2A Tudor inh 22µM, G9a inh inconclusive
NC(=O)C1CCN(Cc2ccc(OCc3ccccc3)cc2)CC1	BAZ2B block 56.2µM, JMJD2A Tudor inh 3.55µM, HP1b binding inh inconclusive, G9a inh 10µM
Cc1nn(S(=O)(=O)c2ccc(F)cc2)c(C)c1S(=O)(=O)N1CCC(C)CC1	none
COc1ccc(N2CCN(CC(=O)Nc3sccc3C#N)CC2)cc1	BAZ2B block inconclusive
CCN1c2ccccc2-c2nc(SCC(=O)NCc3ccccc3)ncc2S1(=O)=O	none
CC1CCCN(C(=O)C2CCN(Cc3ccc4c(c3)OCO4)CC2)C1 (centres undefined)	JMJD2A Tudor inh 2.2µM, G9a inh 50µM
Clc1ccc(-c2nnc(-c3ccc(Br)cc3)c(N3CCSCC3)n2)cc1	BAZ2B block inconclusive
COc1ccc(NC(=O)c2c(NCc3ccc(OC)c(OC)c3OC)sc3c2CCC3)c(OC)c1	JMJD2A Tudor inh inconclusive, G9a inh 12.6µM
CN(CCO)C1=NS(=O)(=O)c2cc([N+](=O)[O-])ccc21	G9a inh 79.4µM
CC(C)C[C@H](NC(=O)[C@@H]1Cc2ccccc2CN1)C(=O)Nc1ccc(C(C)C)cc1	BAZ2B block inconclusive, G9a inh 28.2µM
COc1ccc(-c2nc(SCC(=O)NCCc3ccccc3)n[nH]2)cc1	none
CN(Cc1ccccc1)C(=O)c1[nH]cnc1C(=O)N[C@@H](CCCCNC(=O)OC(C)(C)C)C(=O)OC(C)(C)C	none
